Screens (PubChem)
This is a sample that favours compounds with a hit; in the whole collection about 2.9% have one here.
SKN-1 inh: C. elegans SKN-1 inhibition; C. elegans VP596 Pgst-4::GFP/RFP ratio, acrylamide-induced, 24 h; inhibition, % at 21.8 µM; 0.49% of 360,000 active; AID 624304;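 active means interference check ratio from 0.5 to 1.5 plus GFP to RFP signal ratio inhibition reaching or exceeding a fixed threshold, cut at about 30% in these data, passing the limit was not always enough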
PG9 Ab binder: PG9 antibody binding by small molecule; TR-FRET gp120-PG9 antibody binding; 0.43% of 360,000 active; AID 624416; inhibition, % at 6.7 µM; in the data active means inhibition above about 8.5%
EP2 modulator: modulators of human EP2 prostaglandin E2 receptor. EP2-expressing cells, cAMP HTRF FRET, PGE2 co-stimulation. 0.83% of 260,000 active. induction, % at 25 µM. AID 940. P43116;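 active means compounds whose cAMP rise, as percent of the full-agonist control response, exceeds 60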;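 further: rat C6 glioma line stably carrying human EP2 under a CMV promoter; the protocol text gives 20 µM as final concentration; 100% = response of wells given 1 µM PGE2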
Target sequence (P43116 whole entry, looked up): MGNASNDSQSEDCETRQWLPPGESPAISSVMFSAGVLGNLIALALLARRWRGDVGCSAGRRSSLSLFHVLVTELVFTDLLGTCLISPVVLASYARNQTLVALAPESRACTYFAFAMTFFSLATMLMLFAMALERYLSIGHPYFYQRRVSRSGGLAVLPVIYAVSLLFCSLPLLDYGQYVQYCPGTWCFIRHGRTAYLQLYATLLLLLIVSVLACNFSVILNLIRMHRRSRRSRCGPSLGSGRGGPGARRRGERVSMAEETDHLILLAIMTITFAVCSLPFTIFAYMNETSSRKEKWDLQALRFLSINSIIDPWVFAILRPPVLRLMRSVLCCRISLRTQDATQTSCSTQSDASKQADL
RAM network inh: blocks the yeast RAM network; inhibition, % at 50 µM; S. cerevisiae dse1pr::URA3 reporter, 5-FOA growth OD615, 2 d; analog-sensitive cbk1-as2 kinase mutant strain; 1.8% of 190,000 active;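 active means inhibition above a set limit, 3 SD over mean compound inhibition, cut at about 8.4% in these data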;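 further: 0% = DMSO-only wells with no growth and 100% = 10 µM 1-NA-PP1 full growth; inhibition rescues growth on 5-FOA so higher OD means more RAM inhibition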
PGE2 EP2 inh: blocks the human prostaglandin E2 receptor EP2; AID 1422; inhibition, % at 25 µM; C6 glioma cells expressing human EP2, cAMP TR-FRET; cells stimulated with saturating PGE2; 0.52% of 260,000 active; P43116;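 active means percent inhibition above 40 after rounding to a whole number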;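 further: rat C6 glioma host cells with rolipram phosphodiesterase inhibitor present; the protocol text gives 20 µM as final concentration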
Rev-erbA mod: modulates human Rev-erb alpha binding to DNA | P20393 | activity, % at 10 µM | 0.79% of 370,000 active | Rev-erbα–FITC-DNA binding, fluorescence polarization, 90 min | AID 1259318;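 active means activity above about 14%, limit read from the data; passing the limit was not always enough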;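 further: 0% = DMSO wells with 35 nM protein and 100% = DMSO wells with 750 nM protein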
Rev-erbA confirm: confirmation of modulators of human Rev-erb alpha DNA binding. 61% of 3,000 active. Rev-erb alpha FITC-DNA binding, fluorescence polarization, 90 min. shares compounds with Rev-erbA mod. activation, % at 25 µM. AID 1259319;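 active means activation at or above a set limit, or at least 3 SD above the negative control mean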;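 further: 0% = 35 nM protein with DMSO and 100% = 750 nM protein high control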
RORg counter: counter-screen for Rev-erb alpha modulators: RORgamma DNA binding; shares compounds with Rev-erbA mod; purified RORgamma protein-FITC-DNA binding, fluorescence polarization; IC50, µM; 8% of 910 active;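 active means Compounds whose fitted half-maximal concentration for disrupting protein-DNA binding is below 10 micromolar; the record names Rev-erb in its text, so the target is in doubt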
Active calls of the source: *; i = inactive; · = not tested or not shown.

SMILES	SKN-1 inh	PG9 Ab binder	EP2 modulator	RAM network inh	PGE2 EP2 inh	Rev-erbA mod	Rev-erbA confirm	others
CC(=O)[C@@H]1[C@@H]2C(=O)N(Cc3ccccc3)C(=O)[C@@H]2C2c3ccccc3C=CN21 (stereo partly drawn)	-1	0	39	4	7	26*	28*
CCC1(c2ccc(F)cc2)NC(=O)N(CC(=O)Nc2ccc(-c3nc4ccc(C)cc4s3)cc2)C1=O (stereo not drawn)	8	3	-34	3	-1	41*	11
COc1ccc(-n2nc(C(=O)NCC(=O)N3CCN(c4cccc(Cl)c4)CC3)c3ccccc3c2=O)c(OC)c1	-6	-1	·	·	·	31*	14
O=C(c1ccccc1F)N(Cc1ccc2c(c1)OCO2)Cc1cc2cc3c(cc2n2nnnc12)OCO3	-5	-1	18	5	10	34*	16
COc1cccc(OC)c1C(=O)NC(=S)Nc1cc(-c2nc3ccccc3[nH]2)ccc1Cl	6	7	-35	4	1	26*	24*
COc1ccc(C(=O)N=c2sc3c(C)ccc(OC)c3n2C)cc1OC	-2	0	35	·	9	14	·
CC(=O)c1cccc(CN2CCc3ccc(NC(=O)C4CCCO4)cc3C2)c1 (stereo not drawn)	8	0	·	·	·	-3	·
CCOc1cc(C2C(C#N)=C(N)Oc3c2c(C)nn3-c2ccccc2)ccc1OCC(N)=O (stereo not drawn)	·	·	-19	·	10	·	·
COCCCn1c(SCC(=O)N2CCCCC2)nnc1-c1ccccc1	·	·	-11	·	8	·	·
COCN(C#N)c1nc(N(C)C)nc(N(C)C)n1	-1	0	26	-1	8	5	·
CCCn1c(SC)nc2c1c(=O)[nH]c(=O)n2C	·	·	14	·	7	·	·
CCCCCCc1nc2c(=O)[nH]c3ccccc3c2o1	13	2	13	0	12	52*	11
COC(=O)c1sc(NC(=S)NC(=O)c2ccccc2)nc1C	-8	-1	-10	2	10	23	·
O=C(CCc1ccccc1)n1nc(-c2ccccc2)nc1NCc1ccco1	6	-1	12	8	8	-1	·
CCCCN(C)C1=CC2=CC(=C(C#N)C#N)CCC2CC1 (stereo not drawn)	-48	-10	3	2	16	69*	34*	RORg counter=>40
COc1cc(C(=O)Nc2nc3ccc4nc(C)sc4c3s2)cc(OC)c1OC	-2	-3	9	2	12	115*	8
Cc1cc2c(s1)c1cnn(Cc3cc(F)c(F)cc3F)c(=O)c1n2C	·	·	·	·	·	26*	10
Cc1ccc(C(=O)Nc2cccc(C(F)(F)F)c2)cc1NC(=O)c1nccn1C	19	-3	20	·	8	20*	23*	RORg counter=>40
Nc1ccc2nc3c(=O)n(CCc4ccccc4)c(=O)[nH]c3nc2c1	-23	-6	-48	·	8	72*	64*	RORg counter=i
N#C/C(=C(/O)C(Cl)c1ccccc1)c1nc2ccccc2s1 (stereo not drawn)	0	-1	1	4	5	76*	49*	RORg counter=>40
O=C(CCn1c(=S)[nH]c2cc3c(cc2c1=O)OCO3)NCCc1ccccc1Cl	9	-1	·	·	·	23*	13*
COc1ccccc1NC(=O)C1=C(C)Nc2ncnn2C1c1cccc2ccccc12 (stereo not drawn)	·	·	-7	·	16	·	·
C=CCn1c(SCCN2C(=O)c3ccccc3C2=O)nc2scc(-c3ccc(F)cc3)c2c1=O	-4	1	·	·	·	21*	14
COc1ccc(CN(Cc2cc3cc(OC)c(OC)cc3[nH]c2=O)C(=O)NC2CCCCC2)cc1	4	-1	-16	5	7	50*	78*	RORg counter=>40
C=CCn1cc(/C=C/c2cc[n+](C)cc2)c2ccccc21	-44	-9	·	·	·	168*	143*	RORg counter=>40
SMILES	SKN-1 inh	PG9 Ab binder	EP2 modulator	RAM network inh	PGE2 EP2 inh	Rev-erbA mod	Rev-erbA confirm	others
Cc1ccc(-n2c(N)c(C#N)c(-c3ccc(Cl)cc3)c(C#N)c2=O)cc1	-5	0	-27	2	10	49*	39*	RORg counter=>40
O=C(c1ccc(F)cc1F)N1CCc2ccccc2C1	·	·	2	·	11	·	·
O=C(Nc1ccc(-c2nn3cnnc3s2)cc1)c1ccc(Br)o1	·	·	42	·	10	·	·
Cc1ccc(CCC(=O)NCCc2nc(-c3cccnc3)n[nH]2)o1	·	·	-71	·	·	·	·
O=S(=O)(O)c1cccc2c(N=Nc3ccc(O)c4ncccc34)cccc12	3	·	·	·	·	·	·
CCc1nn(CC(=O)OC)c(=O)c2cc3occc3n12	·	·	-70	·	8	·	·
COc1ccc(Sc2nc3ccccc3n3c(C(F)(F)F)nnc23)cc1	-8	-5	15	3	10	56*	34*	RORg counter=>40
c1ccc(CNc2c(-c3ccco3)nc3cnccn23)cc1	·	·	-72	·	15	·	·
COc1cc(C2C3=C(CCCC3=O)OC3=C2C(=O)CCC3)ccc1OCC(N)=O	·	·	4	·	10	·	·
COCCN1C(=O)C(CC(=O)Nc2ccc(C(=O)O)cc2)SC1=Nc1ccccc1 (stereo not drawn)	17	-1	-5	4	·	-6	·
Cc1cc(S(=O)(=O)N2CCCCC2C)ccc1-n1cnnn1 (stereo not drawn)	·	·	-2	·	13	·	·
CC(C)(C)c1nc2ccccc2c2nn(CC(=O)N3CCCCC3)c(=O)n12	·	·	10	·	5	·	·
COc1ccc(NC(=O)C2CCN(C(=O)c3ccccc3Cl)CC2)cc1	·	·	-47	·	10	·	·
Fc1ccc(-c2nc3ccccc3c3nc4ccccc4n23)cc1	19	1	12	0	2	26*	19*
Cc1ccccc1-c1nnc(SCC(N)=O)o1	·	·	14	·	19	·	·
Cc1ccc2c(n1)sc1c(-c3ccccc3)c(C#N)c(N)nc12	-18	1	15	5	12	49*	38*	RORg counter=>40
COC(=O)c1nnn(-c2ccccc2)c1N	2	1	-4	3	5	-10	·
O=c1[nH]c(/C=C/c2ccccc2OC(F)F)nc2c1cnn2-c1ccccc1	-7	3	20	2	4	24*	5
CC(=O)NC(=S)Nc1ccc2oc(-c3cc(F)c(F)cc3Cl)nc2c1	3	0	35	0	4	50*	32*	RORg counter=i
CN(CC(=O)Nc1cccc(F)c1)C(=O)CCc1nc2sc3c(c2c(=O)[nH]1)CCCC3	2	2	·	·	·	20*	7
COc1cc(/C=N/NC(=O)CC2(C)OCCO2)cc(Br)c1O	13	-9	30	-1	6	71*	-4
O=C1c2ccccc2NC(c2ccc(-c3ccccc3F)o2)N1O (stereo not drawn)	9	-1	·	·	·	24*	21*
Cc1cccc(C(=O)OCC(=O)c2cccc(Br)c2)c1O	1	1	·	·	·	19*	5
Cc1n[nH]c(C)c1CNC(=O)CN1C(=O)COc2ccc(C(C)(C)C)cc21	·	·	-12	·	0	·	·
Cc1nc2ccc(C(=O)OCc3nnc(-c4ccc(Br)cc4)o3)cc2nc1C	-3	-3	·	·	·	23*	19*
